# Bioassay records deposited in PubChem by National Center for Advancing Translational Sciences (NCATS).
# In the library only some 1.4% were active in any assay of this set; here they are far more common.
# AmpC detergent: blocks E. coli AmpC beta-lactamase in detergent assay. P00811. AmpC hydrolysis of nitrocefin, absorbance 480 nm, 0.01% Triton. Potency, µM (doses to about 114 µM), without a hit: top-dose activity change, negative = inhibition, actives largely listed as inhibitors. actives 0.041% (n = 370,000). AID 485294;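 note: 0% = no-compound wells and -100% = no-enzyme wells; nearly all actives have a fitted effect of over 25% in size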
#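 20 mM phosphate pH 7.0 + 0.01% (detergent screen) or 0.0001% Triton X-100; 5.3 nM AmpC reagent; cpd preinc 15 min RT; nitrocefin (800 uM stock) to start; A480 q20 s × 4 min; Activity was normalised to no-enzyme and no-compound control wells.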
# RE007 growth inh: less growth of the S. pombe RE007 Vpr strain; S. pombe RE007 Vpr strain, BacTiter-Glo ATP luminescence, 24 h; Potency, µM (titrated, usually from 92.2 µM), inactives show top-dose activity change, negative = less growth, usual class: inhibitors; actives 0.21% (n = 360,000); active = well fitted falling curve with a large enough effect; inconclusive = small, poorly fitted or top-dose-only effect; inactive = no such curve, though single readings can be large or run the other way; note: nearly all actives have a fitted effect of over 50% in size
#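 Fission yeast strain RE007, carrying one chromosomally integrated HIV-1 vpr copy, was seeded at OD 0.01 in PMG+AL medium with 23 nL pinned compound. After 24 h at 30 °C and 99% humidity, viability was read by BacTiter-Glo luminescence.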
# TbPYK inhibitor: blocks Trypanosoma brucei pyruvate kinase; TbPYK enzyme, Kinase-Glo Plus ATP luminescence, 45 min; actives 0.12% (n = 410,000); Potency, µM (top dose mostly 76.8 µM), for the others: at the highest dose activity, negative = inhibition, usual class: inhibitors; Q57TT1; note: nearly all actives have a fitted effect of over 50% in size
#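 Luminescent Kinase-Glo Plus end-point after 45 min room-temperature reaction of T. brucei pyruvate kinase started with 130 uM ADP (final). Buffer TEA 50 mM pH 7.2 with KCl, MgCl2, BSA, Tween-20; titration-based qHTS with fitted concentration-effect curves.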
# Giardia FBPA inh-1: blocks Giardia fructose-bisphosphate aldolase activity. A8B2U2. purified Giardia FBPA. Potency, µM (series often up to 59.6 µM), inactives show top-dose activity, negative = inhibition, hits mostly inhibitors. actives 0.71% (n = 290,000). AID 2451; note: nearly all actives have a fitted effect of over 55% in size
#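 Giardia FBPA (40 nM reagent) was preincubated 10 min at RT with compound (up to 57.5 uM final), then substrate plus GAPDH/TPI/NAD/arsenate coupling system with diaphorase/resazurin was added; resorufin fluorescence (525/598 nm) was read after 20 min.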
# AmpC inh no detg: blocks E. coli AmpC beta-lactamase in detergent-free assay | P00811 | AmpC nitrocefin hydrolysis, absorbance 480 nm, 0.0001% Triton | Potency, µM (top dose mostly 57.1 µM), inactives show at the highest dose activity change, negative = inhibition, most hits filed as inhibitors | actives 0.52% (n = 330,000) | AID 485341;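 note: plate controls were no compound for no effect and no enzyme for full effect; nearly all actives have a fitted effect of over 20% in size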
#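 AmpC (5.3 nM in the dispensed reagent) in 20 mM phosphate pH 7.0 with 0.01% (detergent screen) or 0.0001% Triton X-100 was preincubated with compounds for 15 min at room temperature. Nitrocefin was then added from an 800 uM solution, and hydrolysis was followed at 480 nm.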
# LmPK inh: blocks Leishmania mexicana pyruvate kinase activity | Q27686 | purified LmPK, Kinase-Glo ATP luminescence, 1 h | Potency, µM (series often up to 57.5 µM), for the others: top-dose activity change, negative = inhibition, usual class: inhibitors | actives 0.37% (n = 290,000) | AID 1721
#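 Screened at intermediate enzyme activity to detect both inhibitors and activators: LmPK at 0.1 nM, with a 0.5 nM enzyme column as activation reference. PEP 0.5 mM, ADP 0.1 mM; ATP detected by luminescence after 1 h.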
# Giardia growth: inhibitors of Giardia lamblia growth; shares compounds with Giardia FBPA inh-1; Giardia lamblia trophozoite growth inhibition; Potency, µM (doses to about 57.5 µM), for inactives: top-dose activity change, negative = inhibition, most hits filed as inhibitors; actives 5% (n = 1,500); AID 2785;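 note: trophozoites exposed to compound for 48 h at 37 °C; nearly all actives have a fitted effect of over 70% in size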
# Mammal cell tox: counter-screen for Giardia aldolase inhibitors: mammalian cell toxicity | shares compounds with Giardia FBPA inh-1 | Potency, µM (series often up to 57.5 µM), inactives show top-dose viability change, negative = toxicity, usual class: inhibitors | actives 4% (n = 1,500) | mammalian cell viability counter-screen, qHTS;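 note: Chinese hamster ovary cells used as mammalian cytotoxicity surrogate; viability measured as cellular ATP by luminescence; compound exposure lasted 48 h before reading; nearly all actives have a fitted effect of over 60% in size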
# Giardia FBPA inh-2: confirmation of Giardia fructose-bisphosphate aldolase inhibitors; shares compounds with Giardia FBPA inh-1; purified Giardia aldolase enzyme activity, qHTS; Potency, µM (top dose mostly 57.5 µM), for inactives: at the top dose activity change, negative = inhibition, most hits filed as inhibitors; actives 5% (n = 1,500); note: nearly all actives have a fitted effect of over 45% in size
# Rabbit aldolase: blocks rabbit muscle aldolase in Giardia aldolase selectivity test. Rabbit muscle FBPA enzyme inhibition, selectivity counter-screen. Potency, µM (series often up to 57.5 µM), for the others: at the top dose activity, negative = inhibition, actives largely listed as inhibitors. shares compounds with Giardia FBPA inh-1. actives 4% (n = 1,500); note: nearly all actives have a fitted effect of over 60% in size
# Target sequence (P00883 whole entry, looked up): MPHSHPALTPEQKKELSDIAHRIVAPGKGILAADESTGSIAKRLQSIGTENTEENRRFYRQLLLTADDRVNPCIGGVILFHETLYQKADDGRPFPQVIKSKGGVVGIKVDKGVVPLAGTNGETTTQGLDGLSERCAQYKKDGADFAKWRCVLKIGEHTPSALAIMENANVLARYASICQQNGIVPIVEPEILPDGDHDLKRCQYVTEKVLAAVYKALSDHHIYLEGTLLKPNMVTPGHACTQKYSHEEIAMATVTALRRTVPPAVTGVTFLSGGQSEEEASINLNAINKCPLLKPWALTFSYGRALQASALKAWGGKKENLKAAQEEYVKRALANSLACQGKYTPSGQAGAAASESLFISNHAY
# GAPDH counter: GAPDH inhibition flagged for Giardia aldolase hits; Potency, µM (series often up to 57.5 µM), without a hit: at the highest dose activity change, negative = inhibition, usual class: inhibitors; shares compounds with Giardia FBPA inh-1; GAPDH coupling enzyme counterscreen, biochemical, qHTS; actives 6% (n = 1,500); AID 2795; note: nearly all actives have a fitted effect of over 55% in size
# * hit, by the source's call; ? = inconclusive; . = no result shown; [ ] = dose if it differs, or a comment. Unless noted, calls come from the whole dose curve; as a rule, active = well fitted curve in the direction sought with a large enough effect; inconclusive = small, poorly fitted or top-dose-only effect, or another doubt; inactive = no such curve, though single readings can be large; an effect the other way counts as inactive or inconclusive. Unless noted, % is set by controls: 0 for no effect and ±100 for the full control effect; potency is the fitted concentration of half-maximal effect.
SMILES,AmpC detergent,RE007 growth inh,TbPYK inhibitor,Giardia FBPA inh-1,AmpC inh no detg,LmPK inh,Giardia growth,Mammal cell tox,Giardia FBPA inh-2,Rabbit aldolase,GAPDH counter
CCn1nc(C)c2c(-c3ccccc3)cc(=O)n(C(C)C(=O)NCCc3ccccc3)c21 (stereo not drawn),5%,.,-2%,.,.,.,.,.,.,.,.
Cn1c(-c2ccc(F)cc2)cnc1NCc1ccccc1F,?,-9%,6%,28µM*,-12%,-8%,-9%[10.4 µM],2%,1%,3%,11%
COc1ccc(CCC(=O)NCc2nc3cccnc3n2Cc2ccccc2)cc1,1%,.,-1%,.,.,.,.,.,.,.,.
C[C@H](N)C(=O)OCc1ccc([N+](=O)[O-])cc1,-20%,10%,3%,1%,-7%,1%,.,.,.,.,.
COc1ccc(OC)c(-c2c3c([nH]c(=S)c2C#N)CCCC3)c1,-6%,-22%,?,-10%,-13%[2.29 µM],3%,.,.,.,.,.
CCN(CC)c1ccc(/C=N/NC(=O)c2ccccn2)cc1,4%,12%,-7%,-22%,-3%,-14%,.,.,.,.,.
COc1cc(/C=C2\SC(c3ccc(C)cc3)=NC2=O)cc(OC)c1O,7%,-11%,?,14µM*,9%,?,?,-7%,14µM*,?,?
Cn1c(-c2ccc(F)cc2)cnc1NCc1ccc(F)cc1F,?,-3%,3%,-25%,-19%,2%,.,.,.,.,.
O=C(C1=C(O)C(=O)N(c2nccs2)C1c1ccccc1)c1cc2ccccc2o1 (stereo not drawn),2%,-18%,-11%,16µM*,-46%,-16%,-30%,10%,1%,10%,15%
c1ccc(-c2ccc(C(c3ccccc3)n3ccnc3)cc2)cc1 (stereo not drawn),6%,-7%,8%,?,-7%,11%,.,.,.,.,.
CCc1ccc(OCCn2ccnc2)cc1,-10%,2%,24%,25µM*,-5%,-11%,?,-5%,6%,6%,7%
Oc1ccc(C(=S)N2CCN(Cc3ccccc3)CC2)cc1,3%,-12%,?,18µM*,-46%,-3%,55%,6%,-5%,-16%,6%
COc1ccc(/C=N/NC(=S)Nc2ccccc2)cc1COc1ccc(F)cc1,-5%,-12%,-7%,7%,?,1%,.,.,.,.,.
Cc1ccc(C(=O)Nc2nnc(SCc3cc(=O)c4c(C)ccc(C)c4[nH]3)s2)cc1,21%,.,1%,.,.,.,.,.,.,.,.
Cc1cc(Nc2ccccc2C(=O)O)ccc1Cl,.,.,-6%,.,.,.,.,.,.,.,.
CN(C)c1ccc(C=Nc2ccc(N(C)C)cc2)cc1,?,-22%,-22%,?,-17%,-18%,.,.,.,.,.
CSc1cccc(NC(=S)N2CCC(N(C)C3CCCCC3)CC2)c1,3%,-8%,-3%,13µM*,-8%,-2%,?,-8%,-5%,-2%,3%
COc1cccc(/C=N/Nc2nnc(C)n2N)c1O,1%,15%,-3%,-11%,-16%,4%,.,.,.,.,.
